The values below come from PubChem BioAssay AID1745848 (National Center for Advancing Translational Sciences (NCATS), 2022).

“And” between values parts separate entries of the source, which are not always exact repeats. Equal values may be shown once. Screen size: about 2,100 compounds; about 940 (45%) were called active. Roughly 48% stayed inconclusive and do not appear here. Calls follow the shape of the dose curve; as a rule, active = well fitted inhibition curve with a large enough effect; inconclusive = small, poorly fitted or top-dose-only effect; inactive = no such curve, though single readings can be large or run the other way. So high a share suggests a set chosen from earlier hits. This is one part of the list.
Potency is read from the fitted curve at half-maximal effect.

This test in a line: Confirmatory qHTS for Inhibitors of ATXN expression. Also: nearly all actives have a fitted effect of over 65% in size. The note with it: ATXN2-luciferase reporter cells, luminescence, 24 h; series mostly up to 11.5 µM. An outline of the steps: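 Cells carrying ATXN2-luciferase reporter exposed 24 h at 37 C to compound. Viability then read by CellTiter-Fluor (25 uM GF-AFC, 30 min), followed by SteadyGlo luminescence; medium-only wells set 100% inhibition.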
With `COc1ccccc1NS(=O)(=O)c1cccc(C(=O)N/N=C/c2ccc([N+](=O)[O-])o2)c1`, the Potency was 11.2 µM (active).
Regarding `Cc1c(Cl)cccc1NC(=O)N1CCCN(c2nc(-c3ccccc3)ns2)CC1`, the Potency is 10 µM (active).
To `CCOC(=O)c1c(-c2ccccc2)oc2cc(CN(C)C)c(O)c(CN(C)C)c12` belongs 3.16 µM (active); to `CCCCC(=O)OCC(=O)C1(O)Cc2c(O)c3c(c(O)c2C(OC2CC(NC(=O)C(F)(F)F)C(O)C(C)O2)C1)C(=O)c1c(OC)cccc1C3=O` (configuration not stated), 2.51 µM (active); to `O=C(N/N=C/c1cc(Br)cc([N+](=O)[O-])c1O)c1ccc(NC(=O)c2ccc(F)cc2)cc1`, 3.16 µM (active).
With `CC[n+]1c(C=C2C=C(C)OC(C)=C2)sc2ccccc21`, the Potency was 6.31 µM (active).
The result for `Cc1cc(C)c(C(O)c2ncc(-c3cccc4ccccc34)[nH]2)c(C)c1` (configuration not stated) reads “inactive”; that for `CCN1CCN(CCCNC(=O)c2ccc(/C=C3/Sc4ccccc4N(Cc4ccccc4F)C3=O)cc2)CC1`, 28.2 µM (active).
As for `Cc1cc(Br)c(OCc2ccc(C(=O)N/N=C3\CC4CC=CC34)cc2)c(Br)c1` (configuration not stated), the Potency was 28.2 µM (active).
Consider `COc1ccc(C2CC(c3ccccc3Cl)=NN2c2ccc(S(N)(=O)=O)cc2)cc1` (configuration not stated), for which the Potency entry was “inactive”.
For the compound `CC(C)(C)c1ccc(Oc2ccc(N)cn2)cc1`, the Potency was 3.16 µM (active).
For `CN1CCN(C(c2ccc(C(F)(F)F)cc2)c2ccc3cccnc3c2O)CC1` (configuration not stated), the Potency is 7.94 µM (active).
For the compound `C(=NN1CCCCCC1)c1ccc2ccccc2n1`, the Potency result is “inactive”.
Consider `O=C(/C=C\c1ccccc1)NCC(=O)N/N=C/c1ccc(O)cc1O`, for which the Potency is 15.8 µM (active).
As to `O=c1c2ccc(Cl)cc2nc(-c2cccc(C(F)(F)F)c2)n1O`, the Potency was 2.51 µM (active).
Take `O=C(N/N=C/c1cc(O)ccc1Br)c1cccnc1`: the Potency was 3.16 µM (active).
Take `CN(Cc1cnc2nc(N)nc(N)c2n1)c1ccc(C(=O)NC(CCC(=O)O)C(=O)O)c2ccccc12` (configuration not stated): the Potency is 0.1 µM (active).
As to `O=C(NNC(=O)C12CC3CC(CC(C3)C1)C2)c1ccccn1`, the Potency is 8.91 µM (active).
`COc1ccccc1-c1ccc2c(c1)C(C)(Cc1cccc(F)c1)C(=O)N2` (configuration not stated): the Potency is 28.2 µM (active).
The result for `O=c1[nH]c(=O)n(C2C[C@H](O)[C@@H](CO)O2)cc1C(F)(F)F` (some centres not stated) reads 1.26 µM (active); that for `CC1=NN(c2nc3ccccc3[nH]2)C(=O)C1Cc1ccccc1` (configuration not stated), 2 µM (active); that for `NC(COCc1ccccc1)c1csc(Nc2ccc(C(F)(F)F)cn2)n1` (configuration not stated), 31.6 µM (active).
Take `CCCC/C(C)=N/NC(=O)c1cn(-c2ccccc2)nc1-c1ccccc1`: the Potency result was “inactive”.
Turning to `Cc1cnc(NC(=O)CCCc2nc3ccccc3s2)s1`, the Potency was 1.41 µM (active).
As for `O=C(Nc1nnc(C2CC2)o1)c1ccc(S(=O)(=O)N2CCCc3ccccc32)cc1`, the Potency is 7.08 µM (active).
With `CC(=O)Oc1ccc(Nc2ccccc2)cc1`, the Potency entry was “inactive”.
Take `CO[C@@]12[C@@H]3N[C@@H]3CN1C1=C(C(=O)C(N)=C(C)C1=O)[C@@H]2COC(N)=O`: the Potency result was “inactive”.
For `Cc1c(C(=O)NCc2ccc(Cl)c(Cl)c2)sc(=O)n1Cc1ccc(S(C)(=O)=O)cc1`, the Potency entry was “inactive”.
For the compound `CN(C)CCNC(=O)c1cccc2[nH]c(-c3ccncc3)nc12`, the Potency was 2.82 µM (active).
Regarding `Cc1cc(Nc2cccc([N+](=O)[O-])c2)n2c(nc3ccccc32)c1C#N`, the Potency was 1.12 µM (active).
`CC(C)CC(NC(=O)c1ccc(Cl)cc1)C(=O)OCC(=O)c1ccc2c(c1)NC(=O)CO2` (configuration not stated): the Potency was 28.2 µM (active).
To `COc1ccccc1NCC(=O)N/N=C/c1c(O)ccc2ccccc12` belongs 3.16 µM (active); to `O=C(CCCOc1ccc(Cl)cc1Cl)N/N=C/c1ccccc1O`, 2.82 µM (active); to `Cc1ccc(S(=O)(=O)Nc2cc(Cl)c(O)c3ncccc23)cc1`, 3.55 µM (active).
Take `CC(C)(C)c1ccc(Oc2ccc(N)cc2)cc1`: the Potency was 2.24 µM (active).
As to `CSCc1nnc(NC(=O)c2ccc(S(=O)(=O)N3CCCCC3C)cc2)o1` (configuration not stated), the Potency was 20 µM (active).
For the compound `CN(C(=O)c1cnc(N2CCN(c3ncccn3)CC2)c2ccccc12)c1ccc(Cl)cc1`, the Potency was 28.2 µM (active).
Consider `CC(C)(C)c1ccc(NC(=O)N2CCCN(c3c(Cl)cncc3Cl)CC2)cc1`, for which the Potency entry was “inactive”.
With `Cc1[nH]n(-c2ccccc2)c(=O)c1/C=N/NC(=O)c1ccccc1F`, the Potency was 4.47 µM (active).
Take `CC[C@]12c3[nH]c4ccc(Cl)cc4c3CCN1C(=O)[C@@H](CC(=O)NCC13CC4CC(CC(C4)C1)C3)C[C@@H]2C(=O)N1CCN(C(=O)C2CC2)CC1`: the Potency was 28.2 µM (active).
To `C[n+]1c2cc(N)ccc2cc2ccc(N)cc21` belongs 4.47 µM (active) and 3.55 µM (active); to `COc1cccc(NC(=S)/C(=C(\[O-])c2cc(C)n(-c3ccccc3F)c2C)[n+]2ccc(N(C)C)cc2)c1`, 15.8 µM (active); to `Cc1cc(C)n(-c2nc(NCCN(C)C)c3c4c(sc3n2)COC(C)(C)C4)n1`, 3.16 µM (active).
As for `CN(CC(=O)Nc1ccc(Cl)c(C(F)(F)F)c1)C(=O)c1cccnc1Sc1ccccc1`, the Potency result was “inactive”.
Consider `O=C(Nc1nc(-c2ccccn2)cs1)c1ccco1`, for which the Potency is 4.47 µM (active).
On to `Cn1c(CCc2nc3ccccc3[nH]2)nnc1SCC#N`, for which the Potency entry was “inactive”.
Take `COc1ccc(Nc2c3ccccc3nc3ccccc23)cc1`: the Potency was 14.1 µM (active).
Turning to `CSc1sc(-c2nnc(SCC(=O)Nc3ccc(Cl)cc3)n2C)c2c1C=CCC2`, the Potency result was “inactive”.
As to `CC(=O)NC(c1cc(Cl)c2cccnc2c1O)C(C)C` (configuration not stated), the Potency is 0.794 µM (active).
As to `CN1CCC(NC(=O)c2cc(-c3cccc(Br)c3)nc3ccccc23)CC1`, the Potency was 25.1 µM (active).
For `Cn1c(/C=C/c2cccc([N+](=O)[O-])c2)c([N+](=O)[O-])c(=O)n(C)c1=O`, the Potency was 25.1 µM (active).
On to `Cc1cccc(OCC(=O)NCC(=O)N/N=C/c2cc(Br)cc(Br)c2O)c1`, for which the Potency was 8.91 µM (active).
To `Nc1ccn([C@@H]2O[C@H](CO)[C@@H](O)C2O)c(=O)n1` (some centres not stated) belongs 3.55 µM (active); to `COc1ccc(Cn2cc3c(-c4ccc(F)cc4)nnc-3c3cc(OC)c(OC)cc32)cc1`, 1.78 µM (active); to `O=C(CN1C(=O)c2ccccc2S1(=O)=O)N1CCc2ccccc21`, 0.447 µM (active).
Consider `OC(c1ccc(Cl)cc1)c1ncc(-c2cccc(C(F)(F)F)c2)[nH]1` (configuration not stated), for which the Potency entry is “inactive”.
Consider `COc1cc([C@@H]2c3cc4c(cc3[C@@H](O[C@@H]3O[C@@H]5CO[C@@H](C)O[C@H]5[C@H](O)[C@H]3O)[C@H]3COC(=O)[C@H]23)OCO4)cc(OC)c1O`, for which the Potency was 0.631 µM (active).
In the case of `CCN1CCN(C2=C(NS(=O)(=O)c3ccc(C)cc3)C(=O)c3ccccc3C2=O)CC1`, the Potency was 3.16 µM (active).
Turning to `Cc1[nH]n(-c2cccc3ccccc23)c(=O)c1/C=N/NC(=O)c1cccc([N+](=O)[O-])c1`, the Potency was 7.94 µM (active).
To `Cc1ncc(CO)c(/C=N/Nc2ccc(C(F)(F)F)cn2)c1O` belongs 3.55 µM (active); to `COc1cccc(-c2ccc(NC(=O)C3CCCN(Cc4cnn(C(C)C)c4)C3)cc2)c1` (configuration not stated), 3.16 µM (active).
Regarding `Cc1cc2sc3ccc(C#CC4(O)CCCCC4)cc3c(=O)c2cc1C`, the Potency result is “inactive”.
The result for `O=[N+]([O-])c1cc(O)c2ncccc2c1` reads 3.16 µM (active).
For the compound `Cc1ccc(-c2cc(C(=O)NCCCN3CCOCC3)no2)cc1`, the Potency is 7.94 µM (active).
As for `O=C(CSC1=NNC(c2ccccn2)S1)Nc1ccc(C(F)(F)F)cc1` (configuration not stated), the Potency was 28.2 µM (active).
With `CCC(=O)NC(c1ccc(OC)cc1)c1cc(Cl)c2cccnc2c1O` (configuration not stated), the Potency was 3.16 µM (active).
Turning to `Cc1cc(OCc2nc(N)nc(N)c2-c2ccc(Cl)c(Cl)c2)ccc1[N+](=O)[O-]`, the Potency is 2.51 µM (active).
The result for `Cc1ccc(OCC(=O)N2CCN(c3nnc(-c4ccc(C)cc4)c4ccccc34)CC2)cc1` reads 3.16 µM (active).
On to `CCc1nc2c(OCCOc3ccc(F)cc3)cccn2c1N(C)C(=O)c1ccco1`, for which the Potency result was “inactive”.
Turning to `C/C(=N\NC(=O)c1ccc(Cl)c(Cl)c1)c1ccccn1`, the Potency was 0.178 µM (active).
As for `Cc1ccc(C(=O)N/C(=C/c2ccc(-c3ccc([N+](=O)[O-])cc3)o2)C(=O)NCCCN(C)C)cc1`, the Potency was 25.1 µM (active).
On to `COc1cccc(-c2nc(N3CCN(C)CC3)c3ccccc3n2)c1O`, for which the Potency was 3.16 µM (active).
As to `Oc1c(C(Nc2ccccn2)c2cccnc2)cc(Cl)c2cccnc12` (configuration not stated), the Potency was 12.6 µM (active).
With `Cc1ccc2nc(NNC(=O)c3ccc(S(=O)(=O)N4CCc5ccccc5C4)cc3)sc2c1`, the Potency is 2.51 µM (active).
In the case of `COc1cc(C(=O)NC(=S)NNC(=O)c2cnccn2)cc(OC)c1OC`, the Potency is 12.6 µM (active).
Take `Cc1nc(SC2CC(=O)N(c3ccccc3)C2=O)n[nH]1` (configuration not stated): the Potency result is “inactive”.
The result for `COc1cccc(NC(=O)CSc2nc3ncc(Br)cc3[nH]2)c1` reads 3.98 µM (active); that for `Cc1ccc(C(=O)N2CCN(c3ccc(NC(=S)NC(=O)c4cccs4)cc3)CC2)cc1`, “inactive”.
Regarding `CCc1ccc(N2CC(C(=O)N/N=C/c3cc([N+](=O)[O-])ccc3O)CC2=O)cc1` (configuration not stated), the Potency was 25.1 µM (active).
With `Cc1[nH]n(-c2ccccc2)c(=O)c1C=Nc1cccc2cccnc12`, the Potency is 1.78 µM (active).
With `CC(C)(C)c1cc(C(=O)NN)n(Cc2ccc(Cl)cc2Cl)n1`, the Potency was 15.8 µM (active).
As to `CC(=O)N1CCCc2cc(S(=O)(=O)N3CCCC(C(=O)N4CCN(c5cc(C)ccc5C)CC4)C3)ccc21` (configuration not stated), the Potency is 3.16 µM (active).
In the case of `COc1ccc(Nc2nc(N3CCCC3)c3ccccc3n2)cc1`, the Potency is 15.8 µM (active).
With `Cc1ccc(Nc2c(-c3ccccn3)nc3cccc(C)n23)cc1`, the Potency was 3.16 µM (active).
For the compound `Cc1noc2ncnc(N3CCN(c4cccc(Cl)c4)CC3)c12`, the Potency is 11.2 µM (active).
To `Oc1c(C(c2ccccn2)N2CCC(Cc3ccccc3)CC2)cc(Cl)c2cccnc12` (configuration not stated) belongs 28.2 µM (active).
For `N#C/C(=C\c1cccc([N+](=O)[O-])c1)C(=O)NCc1ccc(Cl)cc1`, the Potency was 3.16 µM (active).
